Assay outcomes (PubChem BioAssay)
In the library only some 4.7% were active in any assay of this set; here they are far more common.
TRHR agonist: activates the human TRH receptor; TRHR cells, calcium flux fluo-8, FDSS agonist mode; 0.18% of 360,000 active; P34981; AID 493084; activation, % at 2 µM; also: 0% is about no effect
Target sequence (P34981 whole entry, looked up): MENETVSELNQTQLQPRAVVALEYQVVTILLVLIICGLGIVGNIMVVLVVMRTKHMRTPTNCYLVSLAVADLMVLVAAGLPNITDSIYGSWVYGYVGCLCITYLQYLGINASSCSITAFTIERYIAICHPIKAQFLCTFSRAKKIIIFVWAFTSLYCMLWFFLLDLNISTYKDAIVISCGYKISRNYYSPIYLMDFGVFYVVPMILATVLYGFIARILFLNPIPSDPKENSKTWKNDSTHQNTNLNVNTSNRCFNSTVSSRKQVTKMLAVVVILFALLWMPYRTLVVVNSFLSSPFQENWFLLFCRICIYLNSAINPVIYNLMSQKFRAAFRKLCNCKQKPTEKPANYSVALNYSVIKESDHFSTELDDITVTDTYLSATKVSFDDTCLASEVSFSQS
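Fluo-8-loaded TRHR cells; 10 s baseline, compound added, kinetic Ca2+ fluorescence read 1/s, agonist mode.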
D1 antagonist: human D1 dopamine receptor antagonism. 3.2% of 360,000 active. activity change, negative = inhibition, % at 10 µM. AID 504652. P21728. HEK293 TREx D1 cells, calcium flux, dopamine EC80; active compounds read low; in the data active = activity change below about -30%; also: % is scaled to controls: 0 for no effect and ±100 for the full control effect
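Calcium flux readout: force-coupled, inducible Hek293 Trex D1 line, cells induced overnight at 30 C with tetracycline, dye-loaded 30–90 min at RT. Antagonism scored against EC80 dopamine challenge given 180 s after compound.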
D1 potentiator: enhances dopamine response at the human D1 receptor; P21728; AID 504651; HEK293 TREx D1 cells, calcium flux, dopamine EC20 potentiation; potentiation, % at 10 µM; 0.036% of 360,000 active; in the data active = potentiation above about 30%; also: 0% is about no effect
D1 agonist: activates the human D1 dopamine receptor; HEK293 T-REx D1 cells, calcium flux, agonist mode; AID 504660; activation, % at 2 µM; 1% of 360,000 active; also: 0% is about no effect
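Tetracycline-induced HEK293 TREx D1 cells, force-coupled to calcium signalling, were dye-loaded with a no-wash calcium kit. Compound was pin-added after a 10 s baseline. Fluorescence was read kinetically at 1 cycle/s for 180 s, with calcium rises flagged as agonism.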
TRHR enhancer: allosterically enhances the human TRH receptor. TRHR cells, fluo-8 calcium fluorescence, EC20 TRH enhancement. enhancement, % at 2 µM. 0.66% of 360,000 active. AID 493056; in the data active = enhancement above about 30%; also: 0% is about no effect
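Enhancer read-out: after compound pinning and an initial kinetic agonist-mode read, an EC20 of TRH (10 nM final) was injected and fluo-8 calcium signal (Ex 480/Em 530) followed at 1 s/cycle for 100 cycles in TRHR-expressing cells.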
* = called active by the depositor; ! = a repeat was not active. Rule as the data show it, unless noted: active = activation above about 30%; inactive = the rest.

SMILES | TRHR agonist | D1 antagonist | D1 potentiator | D1 agonist | TRHR enhancer
O=C(Nc1nnc(S(=O)(=O)N2CCCC2)s1)c1ccccc1Cl | 0 | 7 | -1 | 1 | -2
Cc1ccc(/C=N/NC(=O)Cn2cnc3ccccc32)cc1 | 0 | -43* | -8 | 4 | -2
NC(=O)CC(NC(=O)c1ccc(Br)cc1)c1ccc(NC2CCCCCC2)c([N+](=O)[O-])c1 (centres undefined) | 0 | 6 | 6 | 1 | -1
Cc1ccc(C)c(-c2nc(Cn3c(=O)cc(-c4ccccc4)c4c(C)nn(C)c43)c(C)o2)c1 | 32* | 14 | -3 | 3 | 3
COc1ccc(-c2noc(C3CCCN(C(=O)c4ccccc4)C3)n2)cc1 (centres undefined) | 0 | -39* | -3 | 6 | 5
CN(C(=O)COC(=O)c1ccccc1OCc1ccc(F)cc1)C1CCS(=O)(=O)C1 (centres undefined) | 1 | -31* | -6 | -1 | 12
C=CCSc1ncc(CO)n1Cc1ccccc1 | -1 | -50* | 2 | -1 | 5
CCOc1ccc(NC(=O)COc2ccc(C(=O)NCC3CCCO3)cc2OC)cc1 (centres undefined) | 1 | -37* | 12 | 2 | 4
NS(=O)(=O)c1ccc(CCNCc2cc(Cl)ccc2OCc2ccccc2)cc1 | 0 | -6 | -6 | 57* | -2
O=C(Nc1ccncc1)C1CCCN(S(=O)(=O)c2cccc3cccnc23)C1 (centres undefined) | 0 | -15 | -4 | -1 | 18
CCOC(=O)CC(NC(=O)Cn1nnc(-c2ccccc2Cl)n1)c1ccc(OC)cc1 (centres undefined) | 7 | -10 | -4 | 65*! | 12
COc1ccc(C2CC(c3ccc4ccccc4c3)=NN2C(=O)CNC2CCCCC2)cc1 (centres undefined) | 0 | 17 | 1 | 32* | 5
O=C(c1ccc(Cl)cc1)C1CCCN(Cc2cccn2-c2cccnc2)C1 (centres undefined) | 0 | 6 | -6 | 0 | 33*
O=c1oc2ccccc2c2c1C(c1ccc(Cl)cc1)Nc1ccc3ccccc3c1-2 (centres undefined) | 0 | -64* | -2 | 1 | 10
Cc1cccc(-c2nnn(C/C(N)=N/O)n2)c1 | 0 | -15 | -1 | 2 | 5
CC(C)(C)c1ccc(OCC(O)CN2CCN(C(=O)c3ccccc3)CC2)cc1 (centres undefined) | 0 | -3 | -4 | 5 | 2
CCN(CC)CCNCc1cc(Cl)c(OCC(=O)Nc2ccccc2)c(OC)c1 | 0 | -2 | -3 | 7 | 1
N#C/C(=C\c1cc(Cl)c(OCc2ccc(Cl)cc2)c(Cl)c1)C(N)=O | 1 | -43* | -14 | 7 | 5
Cc1cc(C)cc(NC(=O)Cc2csc(COc3cccc(C)c3)n2)c1 | 0 | -10 | 0 | 3 | 38*
Nc1ccccc1OCCOc1ccccc1N | -1 | -4 | 4 | 2 | 6
CC1(C)Cc2c(C#N)c(NCc3ccco3)nc(-c3ccco3)c2CO1 | 4 | -4 | -4 | 2 | 37*
COc1ccc(S(=O)(=O)N2CCCCCC2)cc1N(C)S(=O)(=O)c1ccccc1 | 0 | -42* | -10 | 11 | -10
COc1cccc(NC(=O)Cn2c(=O)n(CCCCC(=O)NCCc3ccccc3)c(=O)c3ccccc32)c1 | -1 | -44* | 2 | 0 | -26
CN(C(=O)Cc1csc(-c2ccccc2)n1)c1c(N)n(Cc2ccccc2)c(=O)[nH]c1=O | 0 | 2 | 1 | 0 | 2
O=C(Nc1c2c(nn1-c1ccc(F)cc1)CS(=O)C2)c1ccc2c(c1)OCO2 (centres undefined) | 0 | 14 | -5 | 2 | 0
SMILES | TRHR agonist | D1 antagonist | D1 potentiator | D1 agonist | TRHR enhancer
COCCNC(=O)c1ccc2c(=O)n(CCOC)c(SCC(=O)c3c[nH]c4ccccc34)nc2c1 | 1 | -21 | -3 | 3 | 2
O=C(COC(=O)CCCOc1ccc(Cl)cc1Cl)NCc1ccccc1 | -1 | -37* | -4 | 7 | 28
COc1cccc(COC(=O)C2CCN(S(=O)(=O)c3ccc(C)cc3)CC2)c1OC | 0 | -38* | 1 | 10 | -8
O=C(CNC(=O)c1ccc(F)cc1)OCc1cc(=O)n2nc(C3CCCCC3)sc2n1 | -1 | 10 | -5 | 1 | -6
COC(=O)c1cc(S(=O)(=O)N2CCN(c3ccccc3F)CC2)c[nH]1 | 0 | -1 | -4 | 8 | -2
CC1CCCN(c2ncnc3c2nc2n3CCCCC2)C1 (centres undefined) | 0 | 3 | 6 | 1 | 0
